# Active and inactive are the calls of the source. Entries that show only a call come without a potency. Calls come from the whole dose curve; as a rule, active = well fitted activation curve with a large enough effect in the repeat runs; inconclusive = weak or mixed curves; inactive = flat fitted curve, though single readings scatter.
# Experiment: A CellTox Green Cytotoxicity Assay to monitor cytotoxicity in HepG2 cells - 0 hour (AID 1224882); note: nearly all actives have a fitted effect of over 35% in size
# Conditions: CellTox Green fluorescence; series mostly up to 76.8 µM
# Excerpt: National Center for Advancing Translational Sciences [NCATS]
# NIH Chemical Genomics Center [NCGC]
# U.S. Environmental Protection Agency [EPA]
# National Institutes of Environmental Health Sciences [NIEHS]
# National Toxicology Program [NTP]
# Cell-based models are critical for drug discovery. Determining the natural cytotoxic effects resulting from test compounds is an essential research activity. A CellTox Green Cytotoxicity Assay to monitor cytotoxicity in real time of continues cell culture during 40 hours of the compound treatment was used to screen Tox21 10K library compounds in HepG2 cells. CellTox Green Cytotoxicity Assay is a nonlytic, homogeneous, biofluorescent method to measure cytotoxicity in cell culture after experimental manipulation. The assay system uses a proprietary asymmetric cyanine dye that is excluded from viable cells but preferentially stains the dead cell's DNA. […] Viable cells produce no appreciable increases in fluorescence. Therefore, the fluorescence signal produced by the binding interaction with dead cell DNA is proportional to cytotoxicity.
# The mixture of HepG2 cell suspension and reagents were dispensed at 600cells/6 ul/well in 1536-well tissue culture treated black solid bottom plates using a Multidrop dispenser. After the assay plates were incubated at a 37 C/5% CO2 incubator for 5 hours, 23 nL of compounds dissolved in DMSO, positive and negative controls was transferred to the assay plate by a pintool work station. The plates were incubated at 37 C for 40 hours. The fluorescence intensity were measured at 0h, 8h, 16h, 24h, 32h and 40h time points using ViewLux plate reader during compound treatment.
row,Structure (SMILES),Potency
1,CC(C)N=C(N)/N=C(\N)Nc1ccc(Cl)cc1,inactive
2,ClC/C=C\CCl,inactive
3,O=C1OC(=O)c2cccc3cccc1c23,inactive
4,O=Nc1ccc(NO)cc1,inactive
5,CC1CNCC(C)O1 (stereo not given),inactive
6,c1cc(OCC2CO2)cc(OCC2CO2)c1 (stereo not given),inactive
7,COc1cc(C(=O)NS(=O)(=O)c2ccccc2C)ccc1Cc1cn(C)c2ccc(NC(=O)OC3CCCC3)cc12,inactive
8,C1CC(COCC2CO2)CCC1COCC1CO1 (stereo not given),inactive
9,CC(=O)OC1CCCCC1,inactive
10,CC(C(O)c1ccccc1)N(C)CCOC(c1ccccc1)c1ccccc1 (stereo not given),inactive
11,c1ccc(Sc2ccccc2)cc1,inactive
12,CC(C)OC(=O)c1cc(C(=O)OC(C)C)cc([N+](=O)[O-])c1,inactive
13,CCCCCCOc1cc(C)c(O)c(C)c1C,inactive
14,Oc1c(Br)cc(Br)c2cccnc12,inactive
15,CCC1(c2cnc[nH]2)Cc2ccccc2C1,inactive
16,CCCCCCCC(OC)OC,inactive
17,COC(=O)CC#N,inactive
18,Cc1cc(=O)[nH]c(=O)[nH]1,inactive
19,O=S(=O)(O)CCCN1CCOCC1,inactive
20,OCCCc1cccnc1,inactive

row,Structure (SMILES),Potency
1,Brc1ccccn1,inactive
2,C(=C/c1ccccc1)/c1ccccc1,inactive
3,CCCCCCCCCCc1ccccc1,inactive
4,C[Si](C)(C)Cl,inactive
5,CCCCCCCCCC(=O)N(C)C,inactive
6,CCCCOC(=O)C(C)CC (stereo not given),inactive
7,O=C[C@H](O)[C@H](O)[C@H](O)CO,inactive
8,C=CC/C=C/C/C=C/C/C=C/C,inactive
9,CCc1cccc(C)c1,inactive
10,CCO[Si](CCCSSSSCCC[Si](OCC)(OCC)OCC)(OCC)OCC,inactive
11,CC(C)C(=O)OCc1ccccc1,inactive
12,CC(C)(C)c1cc(CCC(=O)NCCCCCCNC(=O)CCc2cc(C(C)(C)C)c(O)c(C(C)(C)C)c2)cc(C(C)(C)C)c1O,inactive
13,CN(C)c1ccc(N=NS(=O)(=O)O)cc1,inactive
14,CCCC(=O)OCC(COC(=O)CCC)OC(=O)CCC,inactive
15,CCN=C1C=CC(=C(c2ccc(N(CC)CC)cc2)c2ccc(N(CC)CC)cc2)c2ccccc21,inactive
16,CC(=O)O[C@@H]1C[C@@H]2CC[C@@]1(C)C2(C)C,inactive
17,COC(=O)NCCC[Si](OC)(OC)OC,inactive
18,Cc1nc(Nc2ncc(C(=O)Nc3c(C)cccc3Cl)s2)cc(N2CCN(CCO)CC2)n1,inactive
19,CC(C)=CC1CC(C)CCO1 (stereo not given),inactive
20,Oc1ccc(-c2ccccc2)c(Cl)c1,inactive

# Reference: PubChem BioAssay (Tox21)
